Test systems include RPMI-8226 leukemia; OVCAR-8 ovarian; OVCAR-5 ovarian; OVCAR-4 ovarian; SK-OV-3 ovarian; IGROV1 ovarian; OVCAR-3 ovarian; HS 578T breast; NCI/ADR-RES ovarian; T-47D breast; BT-549 breast; MDA-MB-435 melanoma; SW-620 colon; MCF7 breast; HCT-116 colon; HCC-2998 colon; KM12 colon.
Common to all, as to assay: NCI-60 one-dose screen, 48 h (100 = growth as untreated, 0 = no growth, -100 = all killed)
Common to all, as to settings: 10 µM unless noted

This is part of a sample that, as a whole, favours compounds with a hit. Of some 83,000 tested, about 20% had one in any assay.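 Values shown are percent growth following 48 h exposure of cells in 96-well plates to a single concentration of compound; below 10 was considered active.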 A number with no mark means an inactive call. The source made the active and inactive calls.

For `Cc1ccc(NC(=O)COC(=O)c2ccc(S(=O)(=O)N3CCCCCC3)cc2)cc1`, the growth was 97.6% in the assay on RPMI-8226 leukemia; 98.8% in the assay with OVCAR-8 ovarian; 84% in the assay with OVCAR-5 ovarian; 105% in the assay with OVCAR-4 ovarian; 79.4% in the assay with SK-OV-3 ovarian; 101% in the assay on IGROV1 ovarian. Moreover, the growth in the assay on OVCAR-3 ovarian is 106%; in the assay with HS 578T breast, 113%; in the assay on NCI/ADR-RES ovarian it was 105%; in the assay on T-47D breast it was 5.22% (active); with BT-549 breast, 141%; in the assay with MDA-MB-435 melanoma, 107%. Also, the growth with SW-620 colon was 107%; in the assay on MCF7 breast it was 102%; in the assay on HCT-116 colon, 103%; in the assay on HCC-2998 colon, 91.5%; with KM12 colon it was 97.7%.

Turning to `CCCCCCCCCCSc1ncnc2nc[nH]c12`, the growth with RPMI-8226 leukemia is 51.4%; with OVCAR-8 ovarian it was 67.5%; in the assay with OVCAR-5 ovarian it was 101%; in the assay with OVCAR-4 ovarian, 61.3%; in the assay on SK-OV-3 ovarian, 85%; with IGROV1 ovarian it was 75.1%. The growth in the assay on OVCAR-3 ovarian is 71.1%; in the assay with HS 578T breast, 91.4%; in the assay on NCI/ADR-RES ovarian, 54.5%; with T-47D breast, 47.9%; in the assay with BT-549 breast it was 75.8%; with MDA-MB-435 melanoma it was 76.6%. For the same compound, the growth with SW-620 colon was 86.5%; with MCF7 breast, 75.9%; with HCT-116 colon, 48.8%; in the assay on HCC-2998 colon it was 78.1%; in the assay with KM12 colon it was 85.1%.

Consider `COc1cccc2c1O/C(=C\c1c([N+](=O)[O-])ncn1C)C2=O`, for which the growth is -17% (active) with RPMI-8226 leukemia; 94.4% in the assay on OVCAR-8 ovarian; 108% in the assay with OVCAR-5 ovarian; 106% in the assay on OVCAR-4 ovarian; 93.4% in the assay on SK-OV-3 ovarian; 97.4% in the assay with IGROV1 ovarian. Also, the growth in the assay with OVCAR-3 ovarian is 106%; with HS 578T breast, 111%; with NCI/ADR-RES ovarian, 98.1%; in the assay on T-47D breast, 106%; with BT-549 breast it was 98%; in the assay with MDA-MB-435 melanoma it was 91.6%. The growth in the assay with SW-620 colon is 105%; in the assay on MCF7 breast, 88.4%; in the assay with HCT-116 colon, 83.3%; with HCC-2998 colon, 105%; in the assay on KM12 colon, 105%.

In the case of `COc1cc(C2C=C(c3ccc(C)cc3)Nc3nc(SC)[nH]c(=O)c32)ccc1Oc1ccnc2cc(Cl)ccc12` (stereo not drawn), the growth is 65.6% in the assay on RPMI-8226 leukemia; 83.4% in the assay on OVCAR-8 ovarian; 84.3% in the assay on OVCAR-5 ovarian; 86.3% in the assay with OVCAR-4 ovarian; 106% in the assay with SK-OV-3 ovarian; 90.5% in the assay with IGROV1 ovarian. Also, the growth was 81.1% in the assay with OVCAR-3 ovarian; 90.8% in the assay with HS 578T breast; 72.6% in the assay on NCI/ADR-RES ovarian; 82.3% in the assay with T-47D breast; 87.9% with BT-549 breast; 55.3% in the assay with MDA-MB-435 melanoma. In addition, the growth was 93.3% with SW-620 colon; 56.9% in the assay on MCF7 breast; 64.5% with HCT-116 colon; 95.9% in the assay on HCC-2998 colon; 60.5% with KM12 colon.

`CN(C)c1nc(N)nc(Cn2c(-c3nonc3N)nc3ccccc32)n1`: the growth in the assay with RPMI-8226 leukemia was 87.9%; with OVCAR-8 ovarian it was 91.9%; in the assay with OVCAR-5 ovarian, 90.6%; with OVCAR-4 ovarian it was 87.8%; in the assay with SK-OV-3 ovarian it was 88.8%; with IGROV1 ovarian it was 95.7%. The growth in the assay with OVCAR-3 ovarian was 98%; in the assay on HS 578T breast, 77.4%; with NCI/ADR-RES ovarian, 73.6%; in the assay on T-47D breast, 89.7%; with BT-549 breast, 91.8%; with MDA-MB-435 melanoma, 7.85% (active). Also, the growth in the assay with SW-620 colon was 52.4%; in the assay with MCF7 breast it was 66.5%; in the assay on HCT-116 colon, 71.5%; in the assay on HCC-2998 colon, 82.7%; in the assay with KM12 colon, 55.4%.

Take `COc1ccc(COC(C)=O)cc1`: the growth in the assay on RPMI-8226 leukemia was 103%; with OVCAR-8 ovarian, 106%; in the assay with OVCAR-5 ovarian it was 98.1%; in the assay on OVCAR-4 ovarian it was 120%; in the assay on SK-OV-3 ovarian it was 113%; in the assay on IGROV1 ovarian, 142%. The growth was 110% in the assay with OVCAR-3 ovarian; 105% in the assay on HS 578T breast; 116% in the assay with NCI/ADR-RES ovarian; 102% in the assay on T-47D breast; 99.7% with BT-549 breast; 111% with MDA-MB-435 melanoma. The growth is 98.8% in the assay with SW-620 colon; 102% in the assay on MCF7 breast; 107% in the assay with HCT-116 colon; 114% with HCC-2998 colon; 104% with KM12 colon.

As to `CN(C)c1ccc(/C=C(\C#N)c2nc3ccccc3c(=O)[nH]2)cc1`, the growth with RPMI-8226 leukemia was 140%; with OVCAR-8 ovarian it was 97.1%; in the assay on OVCAR-5 ovarian it was 86.8%; in the assay on OVCAR-4 ovarian, 29.9%; in the assay on SK-OV-3 ovarian, 114%; in the assay on IGROV1 ovarian, -10.8% (active). The growth in the assay with OVCAR-3 ovarian is 114%; in the assay with HS 578T breast, 71.4%; in the assay with NCI/ADR-RES ovarian, 76.9%; with T-47D breast, 92.1%; in the assay with BT-549 breast, 87.9%; in the assay on MDA-MB-435 melanoma, 86.7%. Further, the growth in the assay on SW-620 colon is 82.6%; in the assay with MCF7 breast, 73.5%; in the assay on HCT-116 colon, 76.9%; with HCC-2998 colon it was 84.8%; with KM12 colon, 79.9%.

As for `Cc1ccc(C(=O)Nc2ccc(Cl)cc2C(=O)NCc2ccccc2)cc1`, the growth is 77.8% in the assay with RPMI-8226 leukemia; 87.9% in the assay on OVCAR-8 ovarian; 100% with OVCAR-5 ovarian; 79.5% in the assay on OVCAR-4 ovarian; 117% in the assay with SK-OV-3 ovarian; 84.1% in the assay with IGROV1 ovarian. The growth was 91.6% in the assay with OVCAR-3 ovarian; 89.7% with HS 578T breast; 72.5% with NCI/ADR-RES ovarian; 94% in the assay on T-47D breast; 103% in the assay with BT-549 breast; 2.07% (active) in the assay with MDA-MB-435 melanoma. Besides, the growth in the assay with SW-620 colon was 58.9%; in the assay on MCF7 breast it was 53.9%; in the assay with HCT-116 colon it was 89.9%; with HCC-2998 colon, 86.9%; with KM12 colon, 60.5%.

As to `N#CCCCCCn1c2ccccc2c2c3c(c4c5ccccc5[nH]c4c21)C(=O)N(O)C3=O`, the growth in the assay on RPMI-8226 leukemia was -18.3% (active); in the assay with OVCAR-8 ovarian, 7.06% (active); in the assay with OVCAR-5 ovarian, -18.3% (active); in the assay with OVCAR-4 ovarian it was 19.5%; in the assay with SK-OV-3 ovarian, 41.3%; in the assay on IGROV1 ovarian, -1.36% (active). Further, the growth with OVCAR-3 ovarian is -13.4% (active); in the assay with HS 578T breast it was 19.8%; with NCI/ADR-RES ovarian it was 67.9%; in the assay on T-47D breast it was 14.2%; with BT-549 breast, 16.1%; in the assay on MDA-MB-435 melanoma, 14.3%. The growth with SW-620 colon is 12.5%; in the assay on MCF7 breast, 6.24% (active); with HCT-116 colon, -33.3% (active); in the assay with HCC-2998 colon, 1.36% (active); in the assay with KM12 colon it was 4.16% (active).
